GLS inhibitor: glutaminase GLS (human) inhibition. GLS enzymatic activity, qHTS titration. AID 624170. 0.21% of 410,000 active. Potency, µM (highest dose often 45.5 µM), usual class: inhibitors. O94925
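Human kidney-isoform GLS in 45 mM KH2PO4 pH 8.2, 0.02% Tween-20, with compound, started with 1mM L-Glutamine (added stock). Glutamate oxidase/HRP/Amplex red coupled fluorescence read at start and after 30 min at RT.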
HP1b binding inh: HP1-beta chromodomain-methylated histone interaction inhibition; P83916; AlphaScreen HP1-beta / biotin-H3K9me3 peptide binding; Potency, µM (doses to about 114 µM), most hits filed as inhibitors; 0.56% of 390,000 active; AID 540317; further: nearly all actives have a fitted effect of over 70% in size
Target sequence (P83916 whole entry, looked up): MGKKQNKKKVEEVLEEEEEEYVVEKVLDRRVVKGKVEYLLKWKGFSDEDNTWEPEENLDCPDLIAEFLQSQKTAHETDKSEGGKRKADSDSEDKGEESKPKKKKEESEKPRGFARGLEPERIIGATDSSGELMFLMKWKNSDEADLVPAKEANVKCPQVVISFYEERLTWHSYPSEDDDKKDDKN
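HP1-beta protein (50 nM final) preincubated 30 min at room temperature with biotinylated H3(1-18)K9me3 peptide (50 nM) in PBS pH 7.4, 0.01% Tween-20, then compound added for 30 min. AlphaScreen streptavidin donor/nickel chelate acceptor beads (10 ug/mL final), 30 min dark, luminescence read.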
JMJD2A Tudor inh: JMJD2A Tudor domain (human) inhibition | O75164 | AlphaScreen JMJD2A-Tudor / H3K4me3 peptide binding | Potency, µM (doses to about 114 µM), most hits filed as inhibitors | 4.4% of 390,000 active | AID 504339; further: nearly all actives have a fitted effect of over 50% in size
G9a block: blocks human histone lysine methyltransferase G9a. G9a H3K9 monomethylation, AlphaScreen, 2 h. 8.8% of 350,000 active. Q96KQ7. Potency, µM (top dose mostly 102 µM), actives largely listed as inhibitors; further: nearly all actives have a fitted effect of over 75% in size
Target sequence (Q96KQ7 913-1193 limits assumed): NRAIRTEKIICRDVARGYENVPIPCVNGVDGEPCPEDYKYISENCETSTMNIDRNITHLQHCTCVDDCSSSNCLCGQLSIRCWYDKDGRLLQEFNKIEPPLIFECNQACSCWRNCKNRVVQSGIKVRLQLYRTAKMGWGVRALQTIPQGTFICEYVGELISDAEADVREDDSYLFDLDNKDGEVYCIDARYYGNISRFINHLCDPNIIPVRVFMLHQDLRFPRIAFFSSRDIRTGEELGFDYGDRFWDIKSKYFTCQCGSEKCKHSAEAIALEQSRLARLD
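G9a (20 nM) was preincubated 15 min with compound, then reacted 2 h at room temperature with 500 nM biotin-H3K9 peptide and 20 µM SAM. Monomethyl-H3K9 detected by AlphaScreen using anti-H3K9me1 antibody.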
BAZ2B block: blocks human BAZ2B. Q9UIF8. AlphaScreen BAZ2B-H3K14Ac peptide displacement. Potency, µM (top dose mostly 114 µM), hits mostly inhibitors. 4.4% of 360,000 active. AID 504333; further: nearly all actives have a fitted effect of over 60% in size
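In this displacement format the biotinylated H3(5-23) peptide acetylated at Lys14 serves as ligand at 50 nM, with BAZ2B at 50 nM in PBS pH 7.4 containing 0.01% Tween-20. Donor and acceptor beads are 10 ug/mL final.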
Numbers stand for hits; 0 = inactive; ? = inconclusive; - = not tested or not shown; ! = not confirmed by another sample; [ ] = dose if it differs, or a comment. The list is not random: actives were taken first. Their share in the collection is about 10%. The call rests on the fitted dose curve; in most records, active means well fitted curve in the direction sought with a large enough effect; inconclusive means small, poorly fitted or top-dose-only effect, or another doubt; inactive means no such curve, though single readings can be large; an effect the other way counts as inactive or inconclusive.

SMILES	GLS inhibitor	HP1b binding inh	JMJD2A Tudor inh	G9a block	BAZ2B block
Cc1cc(C)n(CCNC(=O)[C@H]2O[C@@H](n3ccc(=O)[nH]c3=O)[C@H](O)[C@@H]2O)n1	0	-	-	-	-
COc1ccc(OCc2cccc(C(=O)Nc3ccc(CN4CCCCC4)cc3)c2)cc1	0	0	?	?	?
Nc1ccccc1SCc1cn2cccnc2n1	0	0	0	35µM	0
CC(=O)c1ccc(NC(=O)C2CCN(S(=O)(=O)c3cccc4cccnc34)CC2)cc1	0	0	0	50µM	0
CCCN(CCC)CCNC(=O)c1cc2c(=O)oc3ccc(C)cc3c2s1	0	0	0	0	0
COc1ccccc1CN1CCN(C2CCN(C(=O)NC(C)C)CC2)C(=O)C1=O	0	0	0	0[12.7 µM]	0
Cc1nn(CCCC(=O)Nc2sc3c(c2C#N)CCC3)c(C)c1[N+](=O)[O-]	0	?	?	31.6µM	?
Cn1ccc(C(=O)NC(=S)N2CCSCC2)n1	0	?	50µM	13µM	0
CC(=O)N1N=C(c2ccco2)CC1c1cc2cc(C)ccc2nc1Cl (stereo unspecified)	5.6µM	0	0	-	0
COc1ccc(N=C2C(=Nc3ccc(OC)cc3)N(c3ccccc3)C(=S)N2C(=O)c2ccc(Cl)cc2)cc1	-	?	?	7.08µM	?
COc1ccccc1NC(=O)C1=C(C)Nc2nc(-c3ccco3)nn2C1c1cccc(C)c1 (stereo unspecified)	0	0	0	0	0
C/C(=N/O)c1ccccn1	0	0	?	0	10µM
Cc1n[nH]c(C)c1CCC(=O)N/N=C/c1c(C)[nH]c2ccccc12	0	0	0	0	?
C[C@@H]1O[C@@H](O[C@@H]2[C@@H](O)[C@H](OCCc3ccc(O)c(O)c3)O[C@H](CO)[C@H]2OC(=O)/C=C/c2ccc(O)c(O)c2)[C@H](O)[C@H](O)[C@H]1O	?	?	17.8µM	-	-
CN1CCN(c2cccc3c2S(=O)(=O)N[C@@H](Cc2ccccc2)CO3)CC1	0	-	-	-	-
COc1cc(C(N)=O)ccc1OCc1ccccc1	0	0	0	0	0
NC12CC3CC(CC(C3)C1)C2	0	0	0	1.8µM!	0
Cc1cccc(N(C)C(=O)CSc2nc3ncccc3o2)c1	0	0	0	0	0
CC(C)NC(=O)c1ccc2c(=O)n(C3CCCC3)c(=S)[nH]c2c1	0	0	0	0	0
CC(=O)Oc1ccc(C(=O)Nc2cccc(C(=O)c3ccc(C)c(C)c3)c2)cc1	0	0	0	?	0
Cn1c(SCc2ccc(F)cc2)nc2ccc(C(=O)NCc3cccc(Cl)c3)cc21	0	0	0	0	0
CCc1ccc(Nc2n[n+](-c3ccccc3)c(-c3ccc(OCc4ccccc4)cc3)s2)cc1	0	0	0	?	50µM
Fc1ccc(Nc2c(-c3ccccn3)nc3ccc(Cl)cn23)cc1	0	0	?	0	?
CN1C(=O)C2(c3ccccc31)N(c1cccc(C(F)(F)F)c1)C(=O)CS2(=O)=O (stereo unspecified)	0	0	0	0	0
CCCN1C(=O)/C(=C\C=C2/Sc3ccccc3N2CCO)SC1=S	0	0	0	?	0
SMILES	GLS inhibitor	HP1b binding inh	JMJD2A Tudor inh	G9a block	BAZ2B block
COc1ccccc1N1CCN(C(=O)C2CCN(S(=O)(=O)c3ccccc3F)CC2)CC1	0	0	0	0	0
CC(=O)Nc1c(C)nn(-c2ccccc2)c1N1CCC(C(=O)Nc2ccccc2F)CC1	0	0	0	0	0
Cc1ccc(CCN2CC(C(=O)NC3CCC(C)CC3)CC2=O)cc1 (stereo unspecified)	0	-	-	-	-
O=C(NCCN1CCOCC1)C1(C(F)(F)F)C/C(=C\CCO)CCCO1 (stereo unspecified)	-	0	0	-	-
CCn1c(SCC(=O)N(C)CC(=O)Nc2ccc(OC)cc2)nnc1-c1ccco1	0	0	0	20µM	0
Nc1nn2cc(-c3ccc(Br)cc3)nc2c2ccccc12	0	0	0	79.4µM	0
CC(C)(C)OC(=O)C[C@@H]1C/C=C\C[C@@H](CC(=O)N[C@H](CO)Cc2ccccc2)C(=O)N2CCC[C@H]2COC1=O	0	0	0	-	-
COC(=O)C1CCC(=S)N1C(=O)c1ccccc1 (stereo unspecified)	0	0	0	44.7µM	0
O=c1c(O[C@@H]2O[C@H](CO)[C@@H](O)[C@H](O)[C@H]2O)c(-c2ccc(O)c(O)c2)oc2cc(O)cc(O)c12	-	-	-	8.9µM	0
Cc1cccn2cc(-c3c[nH]c4ccccc34)nc12	0	0	?	?	0
CCC(C)Nc1nc(Cl)nc(N(C#N)CN2C(=O)c3ccccc3S2(=O)=O)n1 (stereo unspecified)	0	0	?	?	0
O=C(COc1ccccc1)NNC1=NS(=O)(=O)c2ccccc21	0	0	0	45µM	-
C(=N\Nc1nc(Nc2ccccc2)nc(N2CCOCC2)n1)/c1c[nH]c2ccccc12	0	0	50.1µM	-	31.6µM
CC(=O)N1CCN(C(=O)c2ccc(OC3CCN(Cc4ccccn4)CC3)cc2)CC1	0	0	0	71µM	0
CC(=O)N/C(=N\c1nc(C)cc(C)n1)Nc1ccc2ccccc2c1	0	0	0	79µM	0
COc1ccc(NC(=O)CN(C)C(=O)c2ccc(N3CCOCC3)c([N+](=O)[O-])c2)cc1	0	0	0	0	0
CSc1ccc(CN2CCC(C)(Oc3ccc(C(C)=O)cc3)C2)cc1 (stereo unspecified)	0	-	-	-	-
COc1ccccc1NC(=O)c1cc2cc(Br)ccc2cc1O	0	0	?	?	50µM
C/C(=N\NC(=O)c1ccccc1Cl)c1ccccn1	0	0	56µM	0	32µM
COc1ccc(NC(=O)c2cc3c(s2)-c2c(C)cccc2OC3)cc1Cl	0	0	0	?	0
O=C1/C(=C/c2cccs2)SC(=S)N1c1ccccc1	0	0	0	0	0
N#CC(C(N)=O)=C1CCCCC1	0	0	0	0[12.7 µM]	0
COC(=O)[C@]12CCCCC=C1N(CCC1=CCCCC1)C(=O)[C@H](CC(=O)N1CCOCC1)C2	0	-	-	-	-
N#CC1=C(N)C(C#N)(C#N)C(c2ccncc2)C2CN(C(=O)OCc3ccccc3)CC=C12 (stereo unspecified)	0	0	0	15.8µM	0
CN1CC=C2C(C#N)=C(N)C(C#N)(C#N)C(CCc3ccccc3)C2C1 (stereo unspecified)	0	0	0	0	0
SMILES	GLS inhibitor	HP1b binding inh	JMJD2A Tudor inh	G9a block	BAZ2B block
COc1ccc(C(=O)C(c2ccccc2)N2CCOCC2)cc1 (stereo unspecified)	0	0	0	50µM	?
CCCCNC(=O)C1CCC(CNS(=O)(=O)c2ccc(Cl)cc2)CC1 (stereo unspecified)	0	0	0	0	0
COc1ccc(OC)c(NC(=O)CN(C)S(=O)(=O)c2ccc(C(=O)N3CCOCC3)s2)c1	0	0	0	0	0
CCc1ccc2nc3c(c(C(=O)O)c2c1)CCC3	?	0	0	50.1µM	?
O=C(Nc1nc2ccccc2[nH]1)c1cccc(Cl)c1	0	0	0	-	0
CCOC(=O)CNC(=O)C1(NC(=O)CNC(=O)OCc2ccccc2)CCCC1	0	0	0	-	-
Cc1cc(S(=O)(=O)N2CCCC(N3CCOCC3)C2)c(C)cc1Cl (stereo unspecified)	0	0	0	45µM	0

From PubChem
